Assay outcomes deposited in PubChem BioAssay by National Center for Advancing Translational Sciences (NCATS).
Hits are enriched below; roughly 1.6% of the tested compounds scored in any of these assays.
12-LOX inh: ALOX12 (human) lipoxygenase inhibition; Potency, µM (doses to about 108 µM), for inactives: top-dose activity change, negative = inhibition, usual class: inhibitors; purified 12hLO, xylenol orange hydroperoxide absorbance; 1.1% of 580,000 active; P18054; AID 1671190; also: % is scaled to controls: 0 for no effect and ±100 for the full control effect
Target sequence (P18054 whole entry, looked up): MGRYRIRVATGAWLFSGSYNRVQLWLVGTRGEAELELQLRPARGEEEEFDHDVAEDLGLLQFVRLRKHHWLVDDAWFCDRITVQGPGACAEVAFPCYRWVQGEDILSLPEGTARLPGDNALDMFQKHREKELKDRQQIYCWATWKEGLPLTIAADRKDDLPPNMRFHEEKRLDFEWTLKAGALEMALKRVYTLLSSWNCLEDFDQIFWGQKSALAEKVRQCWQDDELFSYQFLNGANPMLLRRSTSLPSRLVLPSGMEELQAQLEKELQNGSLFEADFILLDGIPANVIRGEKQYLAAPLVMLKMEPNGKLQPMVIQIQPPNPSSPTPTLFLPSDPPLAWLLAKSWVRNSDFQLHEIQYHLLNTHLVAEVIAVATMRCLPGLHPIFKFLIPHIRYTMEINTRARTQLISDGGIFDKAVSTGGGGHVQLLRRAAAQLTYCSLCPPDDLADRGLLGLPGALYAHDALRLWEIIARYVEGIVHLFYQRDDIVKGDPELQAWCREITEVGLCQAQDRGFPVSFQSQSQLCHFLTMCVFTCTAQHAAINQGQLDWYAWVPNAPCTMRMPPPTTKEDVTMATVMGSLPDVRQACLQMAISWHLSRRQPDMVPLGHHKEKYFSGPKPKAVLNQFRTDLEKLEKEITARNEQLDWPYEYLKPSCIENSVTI
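Hydroperoxide product was detected by ferrous iron/xylenol orange as the 573 to 405 nm absorbance ratio. Arachidonic acid at 40 uM (final) was turned over for 30 min at room temperature by 150 nM human 12hLO, pH 7.0 Hepes buffer, after 15 min compound preincubation.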
gsp antag: antagonists of gsp mutant (McCune-Albright syndrome) | gsp-mutant cells, cAMP HTRF, 30 min | Potency, µM (highest dose often 76.9 µM), for the others: at the highest dose activity change, negative = inhibition, hits mostly inhibitors | 0.4% of 340,000 active | AID 624288; calls by dose curve; cell line not stated here;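 also: intracellular cAMP measured with PDE inhibitor Ro 20-1724 present during compound exposure; % is scaled to controls: 0 for no effect and ±100 for the full control effect; nearly all actives have a fitted effect of over 65% in size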
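Cells in G418 medium, seeded 16-24 h, 37C; buffer exchange to DPBS + 1 mM CaCl2, 0.5 mM MgCl2, 0.05% BSA; cpds in DMSO + […] (300 uM stock), 30 min 37C; HTRF cAMP detection.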
gsp ag: agonists of gsp mutant (McCune-Albright syndrome) | gsp mutant cells, cAMP HTRF, 30 min | Potency, µM (top dose mostly 76.9 µM), inactives show at the top dose activation (cAMP increase), usual class: activators | 0.13% of 340,000 active | AID 624287; active = well fitted activation curve with a large enough effect; inconclusive = small, poorly fitted or top-dose-only effect, or another doubt; inactive = no such curve, though single readings can be large or run the other way; cell line not stated here;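 also: phosphodiesterase inhibitor Ro 20-1724 added with compounds to block cAMP breakdown; nearly all actives have a fitted effect of over 60% in size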
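Cells in DMEM/10% FBS with G418 were pretreated with compounds in DMSO plus […] (300 uM stock) for 30 min at 37C. cAMP was measured by HTRF (cAMP-d2 plus anti-cAMP antibody-K) after 30 min at room temperature.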
Mito fusion yeast: mitochondrial division inhibition or fusion activation; 0.23% of 320,000 active; AID 485298; Potency, µM (highest dose often 46.1 µM), for inactives: top-dose growth rescue (activation), usual class: activators; S. cerevisiae fusion-defective mutant growth rescue, CellTiterGlo 48 h; also: % of control where 0% means no effect; nearly all actives have a fitted effect of over 45% in size
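Read-out: ATP-based luminescence (CellTiterGlo, 10 min ambient) reporting growth of fusion-defective ts yeast after 48 hours at 37C on glycerol/ethanol YPEG medium in the presence of compound.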
FUS yeast rescue: suppressors of FUS proteinopathy in yeast; S. cerevisiae FUS-expressing, growth rescue, OD600, 24 h; Potency, µM (top dose mostly 76.6 µM), most hits filed as activators; 0.24% of 390,000 active;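 also: plate controls were DMSO vehicle for no effect and reference control for full effect; nearly all actives have a fitted effect of over 55% in size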
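Steps: raffinose overnight preculture; dilution to OD 0.005 in 2% galactose minimal medium; compound addition (concentration series); 24hr at 30C, 99% humidity; absorbance read at 600 nm.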
* hit, by the source's call; [ ] = another dose, or the depositor's remark. Unless noted, calls follow the shape of the dose curve; as a rule, active = well fitted curve in the direction sought with a large enough effect; inconclusive = small, poorly fitted or top-dose-only effect, or another doubt; inactive = no such curve, though single readings can be large; an effect the other way counts as inactive or inconclusive. Potency is read from the fitted curve at half-maximal effect.

Cc1cc(C)c2c(N)c(-c3ccc(C#N)cc3)sc2n1 was read as 12-LOX inh 4µM*.
For CC(NC(=O)/C(C#N)=C\c1cccc(Oc2ccccc2)c1)c1ccccc1 (stereo not given) the results were 12-LOX inh 9%.
O=C(Nc1ccc(C(=O)Oc2ccccc2)c(O)c1)c1ccccc1 was read as 12-LOX inh -15%, gsp antag inconclusive, gsp ag -15%, Mito fusion yeast 3% and FUS yeast rescue inactive.
`CCSc1nnc2n(C)c(=O)c3c(n12)-c1ccccc1CC31CCCCC1` gave 12-LOX inh 1%.
`O=C1CCCc2nccc(-c3ccc(F)cc3)c21` gave 12-LOX inh -24%.
For O=C(CCCN1CCN(c2ccccc2)CC1)c1ccc(F)cc1 the results were 12-LOX inh 1%, gsp ag 27% and FUS yeast rescue inactive.
Screening CS(=O)(=O)N1CC2(CCCCN2Cc2cccnc2)Cc2ccccc21 (stereo not given) returned 12-LOX inh 1%[6.33 µM].
For Cn1ccc2ccc(C(=O)Nc3nnc(C4CC4)s3)cc21 the results were 12-LOX inh 18%.
Cn1c(=O)ccn(CC(=O)Nc2nc(C3CC3)cs2)c1=O was read as 12-LOX inh 27%.
COc1cccc(/C=C2\Oc3cc(OCC(=O)N4Cc5ccccc5C[C@H]4C(=O)O)ccc3C2=O)c1 was read as gsp antag -21%, Mito fusion yeast 0% and FUS yeast rescue 28µM*.
`COc1ccc2c(C)c(CCC(=O)NCc3ccccc3)c(=O)oc2c1` gave 12-LOX inh 5%.
`O=C(CSc1ncnc2c1sc1cccc(F)c12)NCCN1CCN(Cc2ccccc2)CC1` gave 12-LOX inh 0%.
For COc1ccc(C2=CC3=C(Br)C(=O)C(C)(OC(=O)c4cccs4)C(=O)C3=CO2)cc1 (stereo not given) the results were 12-LOX inh 6.3µM*, gsp antag -14% and FUS yeast rescue inactive.
For O=C(Cc1cccs1)N(Cc1ccco1)C1CC1 the results were 12-LOX inh 14µM*.
Cc1nn(Cc2ccc(Cl)c(Cl)c2)c(C)c1NC(=O)c1cc(-c2ccco2)on1 was read as 12-LOX inh inconclusive, gsp antag 32µM*, gsp ag 5%, Mito fusion yeast -2% and FUS yeast rescue inconclusive.
`NC(=O)C1CCN(c2nc(-c3ccc4c(c3)OCCCO4)cs2)CC1` gave FUS yeast rescue 25µM*.
CCOC(=O)C(C)Sc1nc(-c2ccco2)cc(C(F)(F)F)c1C#N (stereo not given) was read as 12-LOX inh inconclusive, gsp antag 35µM*, gsp ag -20%, Mito fusion yeast -5% and FUS yeast rescue inconclusive.
For CCOc1cc(-c2noc(-c3ncn4c3COC(c3ccc(F)cc3)C4)n2)ccc1OC (stereo not given) the results were 12-LOX inh 0%.
`Cc1c(-c2ccccc2)nc2ccccc2c1C(=O)O` gave 12-LOX inh -26%, gsp antag 3%, gsp ag 14%, Mito fusion yeast 3% and FUS yeast rescue inactive.
Screening CCCCCOC(=O)C1=C(C)N(C)C(=O)NC1c1cc(Br)c(O)c(OC)c1 (stereo not given) returned 12-LOX inh inconclusive, gsp antag 7.1µM*, gsp ag 4%, Mito fusion yeast 3% and FUS yeast rescue inactive.
CCc1ccc2c(c1)C(NC(C)=O)C(=O)N2CCN1CCOCC1 (stereo not given) was read as 12-LOX inh 45µM*, gsp antag 7%, gsp ag -2%[15.4 µM], Mito fusion yeast 7% and FUS yeast rescue inactive.
COc1ccc2nc(/C=C/c3cccc(O)c3)sc2c1 was read as 12-LOX inh 6.3µM*.
O=[N+]([O-])c1ccc(N/N=C/c2ccccc2O)cc1 was read as 12-LOX inh 3%, gsp antag -3%, gsp ag -2%, Mito fusion yeast 2% and FUS yeast rescue inactive.
For Cc1ccc(C2C(C(=O)c3cccs3)=C(O)C(=O)N2c2nncs2)cc1 (stereo not given) the results were 12-LOX inh 2.2µM*.
CCCCN1C(=O)c2ccc(C(=O)Nc3ccc(C)c(S(=O)(=O)N(C)C)c3)cc2C1=O was read as 12-LOX inh 5%, gsp antag 28µM*, gsp ag -11% and Mito fusion yeast 12%.
For COC(=O)c1ccc(CSc2nc3ccccc3s2)o1 the results were 12-LOX inh -20%, gsp antag -3%, gsp ag -13%, Mito fusion yeast 10% and FUS yeast rescue inactive.
`CC(C)c1nnc2ccc(N3CCC(C(=O)O)CC3)nn12` gave 12-LOX inh -4%.
For CCCCCNC(=O)C(c1cc2ccccc2o1)n1c(=O)c(-c2ccco2)nc2ccccc21 (stereo not given) the results were 12-LOX inh 40µM* and FUS yeast rescue inconclusive.
Screening CCc1cccc(C)c1NC(=O)c1cccc(N(C)C)c1 returned 12-LOX inh 22µM*, gsp antag -5%, gsp ag -23%, Mito fusion yeast -1% and FUS yeast rescue inactive.
O=c1[nH]c2ccc(-c3csc(NC4CCCC4)n3)cc2[nH]1 was read as 12-LOX inh 35µM*.
`COc1ccc(/C(O)=C2/C(=O)C(=O)N(Cc3ccco3)C2c2cccs2)cc1` (stereo not given) gave 12-LOX inh 20µM*, gsp antag -12%, gsp ag inconclusive, Mito fusion yeast 0% and FUS yeast rescue inactive.
`Cc1ccc2[nH]c(O)c(N=NC(=O)c3ccc(NS(=O)(=O)c4cccs4)cc3)c2c1` gave 12-LOX inh 10%, gsp antag -33%, gsp ag -145%, Mito fusion yeast 0% and FUS yeast rescue inactive.
Screening COc1ccc([C@@H]2[C@@H]3C(=O)N(C(C)(C)C)C(=O)[C@@H]3[C@]3(Cc4ccccc4)C(=O)N(c4ccc(Br)cc4)C(=O)N23)cc1 returned gsp antag -8%, Mito fusion yeast 1% and FUS yeast rescue inactive.
Screening O=C(OCC(=O)N1CCCC1=O)c1cc(-c2ccco2)nc2ccccc12 returned 12-LOX inh 5.6µM*.
`CCOC(=O)c1cnc2c(Cl)c(Cl)ccc2c1NCCN1CCOCC1` gave 12-LOX inh 16%, gsp antag -3%, gsp ag inconclusive, Mito fusion yeast -7% and FUS yeast rescue inactive.
For COc1ccc(C2=NOC(C(=O)Nc3cc(Br)ccc3O)C2)cc1OC (stereo not given) the results were 12-LOX inh 10µM*, gsp antag 7%, gsp ag 15%, Mito fusion yeast 3% and FUS yeast rescue inactive.
